# In PubChem BioAssay:
# Active and inactive are the calls of the source.
# Assays:
# [1] = biological target: Albumin (Bos taurus) (UniProt P02769); assay: bovine serum albumin binders on microarray, profiling panel, artefact control for SMM control protein annotation, biochemical, small-molecule microarray, Alexa647 label, 635/667 nm fluorescence (AID 1118); conditions: BSA-A647 binding, fluorescence 635 nm, higher = more signal;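 note: score merges 667 nm emission intensity and signal-to-noise per printed compound spot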
# Albumin (Bos taurus), sequence (P02769 whole entry, looked up): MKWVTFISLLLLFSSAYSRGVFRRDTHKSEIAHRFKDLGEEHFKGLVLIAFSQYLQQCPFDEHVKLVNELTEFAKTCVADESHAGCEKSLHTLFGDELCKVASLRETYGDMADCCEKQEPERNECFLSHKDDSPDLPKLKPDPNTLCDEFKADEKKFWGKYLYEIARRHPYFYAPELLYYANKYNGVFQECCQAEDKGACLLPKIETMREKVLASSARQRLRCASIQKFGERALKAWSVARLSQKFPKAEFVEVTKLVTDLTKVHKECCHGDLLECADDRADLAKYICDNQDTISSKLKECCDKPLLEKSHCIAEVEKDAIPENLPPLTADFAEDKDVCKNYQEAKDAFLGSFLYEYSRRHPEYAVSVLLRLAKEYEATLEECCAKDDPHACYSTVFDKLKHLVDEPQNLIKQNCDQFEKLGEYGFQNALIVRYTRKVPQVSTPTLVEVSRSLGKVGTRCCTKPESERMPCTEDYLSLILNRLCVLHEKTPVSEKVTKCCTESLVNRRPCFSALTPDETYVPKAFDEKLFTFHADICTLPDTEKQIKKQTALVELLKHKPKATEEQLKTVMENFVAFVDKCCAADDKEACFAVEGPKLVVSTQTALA
# [2] = small-molecule microarray binders of probe aXIP, primary screen, biochemical, NeuroSMM set, 635/667 nm fluorescence (AID 1119); conditions: higher = more signal, called active from +8 up or from −8 down;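 note: probe is the protein aXip251-270 applied at 1 µg/mL to compound-printed slides; binding of probe to printed compounds measured as 667 nm fluorescence plus signal to noise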
# [3] = small-molecule binders of probe aNOTCH3, primary screen, biochemical, small-molecule microarray, 635/667 nm fluorescence (AID 1120); conditions: higher = more signal;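 note: probe is a biotin-tagged antibody raised against NOTCH3 rather than NOTCH3 protein; score merges spot fluorescence near 667 nm with spot signal to noise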
# [4] = small-molecule binders of probe aNOTCH2, primary screen, biochemical, small-molecule microarray, 635/667 nm fluorescence (AID 1121); conditions: higher = more signal;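 note: score merges feature fluorescence read at 667 nm with its signal to noise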
# [5] = biological target: Carbonic anhydrase 2 (Homo sapiens) (UniProt P00918); assay: CAII small-molecule binders, profiling panel, biochemical, small-molecule microarray, Alexa647-labelled CAII (AID 1122); conditions: CAII-A647 binding fluorescence, higher = more signal
# [6] = COS7 lysate on small-molecule microarray, probe aHis, 635 nm (AID 1123); conditions: COS7 cell lysate, fluorescence, higher = more signal;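 note: z-score combines 667nm fluorescence intensity with signal-to-noise per printed compound spot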
# [7] = compound binding in COS7 lysate, probe aLAP1, primary screen, cell lysate, small-molecule microarray (AID 1124); conditions: probe aLAP1, fluorescence, higher = more signal;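 note: lysate comes from COS7 cells expressing LAP1 and is applied at 0.3 µg/mL; score merges spot fluorescence near 667 nm with signal-to-noise over triplicate slides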
# [8] = tested on: Sam68 (KHDRBS1); assay: Sam68 small-molecule binders, primary screen, biochemical, small-molecule microarray, 635 nm fluorescence (AID 1125); conditions: small-molecule microarray binding, higher = more signal;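 note: score merges 667 nm channel intensity with signal to noise over triplicate slides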
# [9] = tested on: Chordin-like protein 2 (CHRDL2); assay: CHRDL2 small-molecule binders, primary screen, biochemical, small-molecule microarray, 635 nm fluorescence (AID 1126); conditions: small-molecule microarray binding, fluorescence 635 nm; higher = more signal;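 note: printed compound slides probed with Chrdl2 protein at 4 µg/mL for 1 h at 4 C; score merges 667 nm emission intensity with signal to noise over three replicate slides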
# [10] = biological target: Concanavalin-A (Canavalia ensiformis) (UniProt P02866); assay: ConA small-molecule binders, primary screen, artefact control for SMM control protein annotation, biochemical, small-molecule microarray, Alexa647 label, 635 nm (AID 1127); conditions: ConA-A647 binding fluorescence, higher = more signal;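 note: z combines 667 nm emission intensity with signal-to-noise across three replicate slides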
# Concanavalin-A (Canavalia ensiformis), sequence (P02866 whole entry, looked up): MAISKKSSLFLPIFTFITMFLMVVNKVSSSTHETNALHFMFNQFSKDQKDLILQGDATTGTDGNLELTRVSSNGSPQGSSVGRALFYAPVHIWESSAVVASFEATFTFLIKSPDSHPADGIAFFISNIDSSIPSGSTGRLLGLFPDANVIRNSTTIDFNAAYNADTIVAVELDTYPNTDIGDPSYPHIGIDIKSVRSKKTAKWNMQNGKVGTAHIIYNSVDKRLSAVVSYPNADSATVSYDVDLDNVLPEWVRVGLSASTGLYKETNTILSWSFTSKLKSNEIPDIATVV
SMILES,composite z-score [1],composite Z-score [2],composite z-score [3],composite z-score [4],composite z-score [5],composite z-score [6],composite z-score [7],composite z-score [8],composite z-score [9],composite z-score [10]
COc1cc2c(cc1O)C(c1cccs1)N(Cc1ccc([N+](=O)[O-])o1)CC2 (stereo not given),0.878,3.03 (inactive),0.029,0.12,0.876,1.35,1.08,0.0376,-0.57,0.364
COC(=O)[C@@]1(Cc2ccccc2)[C@H]2c3cc(C(=O)N(C)C)n(Cc4ccc(OC)c(OC)c4)c3C[C@H]2CN1C(=O)c1ccccc1,0.864,0.0388 (inactive),0.775,0.318,0.467,3.07,0.463,1.29,-0.78,0.829
CC(C)OC(=O)C=C1C[C@@H](c2cccc(Cl)c2)O[C@@H](c2cccc(Cl)c2)O1,0.466,0.806 (inactive),-0.137,0.0234,0.299,1.68,0.484,-0.296,-0.579,0.99
CC(C)=CCCC(C)=CC(O)C1C=CC2C(=O)N(c3ccccc3)C(=O)C2N1Nc1ccc(C(C)C)cc1 (stereo not given),0.792,0.415 (inactive),0.282,0.0683,0.465,2.32,-0.519,1.23,-1.01,1.09
Cc1ccc(C2C3C(=O)CC4C(=O)N(c5ccccc5)C(=O)C4C3CN2S(=O)(=O)c2ccc(C)cc2)cc1 (stereo not given),0.684,-0.0384 (inactive),0.469,0.603,0.539,2.17,0.362,1.17,-0.479,0.671
COC(=O)[C@@]1(Cc2ccc(OC)cc2)[C@H]2c3cc(C(=O)N4CCCC4)n(Cc4nc5ccccc5[nH]4)c3C[C@H]2CN1C(=O)c1ccccc1,1.08,0.234 (inactive),0.537,0.013,0.78,3.39,1.13,1.32,-0.45,0.174
CCCCCCc1nc(-c2ccc(-c3ccc(Cl)c(Cl)c3)o2)cc2c1[Si](C(C)C)(C(C)C)O[C@H]2c1ccccc1,0.108,1.35 (inactive),-0.292,-0.153,0.739,0.458,-0.418,-0.472,-0.517,-0.131
